Inconclusive results are not listed. The source made the active and inactive calls. Unless noted, calls come from the whole dose curve; as a rule, active = well fitted curve in the direction sought with a large enough effect; inconclusive = small, poorly fitted or top-dose-only effect, or another doubt; inactive = no such curve, though single readings can be large; an effect the other way counts as inactive or inconclusive.
Assays:
[1] = target: Lysosomal acid glucosylceramidase (Homo sapiens) (UniProt P04062); experiment: Glucocerebrosidase-p2 (AID 348; in the data active = potency below about 10 µM; note: potency is the fitted concentration of half-maximal effect); conditions: purified GBA, blue fluorogenic substrate, 40 min
Lysosomal acid glucosylceramidase (Homo sapiens), sequence (P04062 whole entry, looked up): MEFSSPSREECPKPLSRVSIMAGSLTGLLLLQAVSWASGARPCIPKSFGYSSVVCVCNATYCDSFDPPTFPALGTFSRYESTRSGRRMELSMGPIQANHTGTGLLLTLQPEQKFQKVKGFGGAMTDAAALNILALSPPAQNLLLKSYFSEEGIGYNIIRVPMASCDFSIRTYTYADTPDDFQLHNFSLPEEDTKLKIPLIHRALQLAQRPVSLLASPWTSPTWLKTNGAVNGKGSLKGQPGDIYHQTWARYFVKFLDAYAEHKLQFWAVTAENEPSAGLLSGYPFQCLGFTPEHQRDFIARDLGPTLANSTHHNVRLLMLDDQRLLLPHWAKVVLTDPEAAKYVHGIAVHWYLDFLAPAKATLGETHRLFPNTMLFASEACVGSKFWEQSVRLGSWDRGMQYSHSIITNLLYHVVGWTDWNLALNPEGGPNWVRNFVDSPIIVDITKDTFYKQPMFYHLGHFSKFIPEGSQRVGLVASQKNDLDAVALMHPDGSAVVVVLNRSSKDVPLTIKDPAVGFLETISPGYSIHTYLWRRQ
Method in brief: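 Compounds titrated from 0.6 nM upwards against 0.2 nM enzyme in pH 5.9 citric acid/KH2PO4, taurocholate, tween-20; blue fluorogenic substrate 80 uM, 40 min room temperature, stopped and read Ex 365/Em 440 for AC50.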

[2] = AP1 Signaling Pathway (AID 357; active = well fitted curve in either direction with a large enough effect, not every such curve was filed as active;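 note: ME-180 reporter cells stimulated with EGF at its EC50 level; % is set by controls: 0 for no effect and ±100 for the full control effect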); conditions: ME-180 AP-1-bla reporter, EGF-induced, beta-lactamase ratio, 5 h; at 7.69 µM (top of the series) unless noted
Method in brief: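 Beta-lactamase reporter under AP-1 response element, ME-180 background. Stimulus: EC50 EGF. Compound exposure 5 h, 37 °C. Detection: CCF4, 2.5 h RT, 460/530 nm. Values: AC50 from titration.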

[3] = target: Cytochrome P450 1A2 (Homo sapiens) (UniProt P05177); experiment: p450-cyp1a2 (AID 410; calls by dose curve; note: potency is the fitted concentration of half-maximal effect); conditions: recombinant CYP1A2, luciferin-ME demethylation, luminescence; series mostly up to 57 µM
Cytochrome P450 1A2 (Homo sapiens), sequence (P05177 whole entry, looked up): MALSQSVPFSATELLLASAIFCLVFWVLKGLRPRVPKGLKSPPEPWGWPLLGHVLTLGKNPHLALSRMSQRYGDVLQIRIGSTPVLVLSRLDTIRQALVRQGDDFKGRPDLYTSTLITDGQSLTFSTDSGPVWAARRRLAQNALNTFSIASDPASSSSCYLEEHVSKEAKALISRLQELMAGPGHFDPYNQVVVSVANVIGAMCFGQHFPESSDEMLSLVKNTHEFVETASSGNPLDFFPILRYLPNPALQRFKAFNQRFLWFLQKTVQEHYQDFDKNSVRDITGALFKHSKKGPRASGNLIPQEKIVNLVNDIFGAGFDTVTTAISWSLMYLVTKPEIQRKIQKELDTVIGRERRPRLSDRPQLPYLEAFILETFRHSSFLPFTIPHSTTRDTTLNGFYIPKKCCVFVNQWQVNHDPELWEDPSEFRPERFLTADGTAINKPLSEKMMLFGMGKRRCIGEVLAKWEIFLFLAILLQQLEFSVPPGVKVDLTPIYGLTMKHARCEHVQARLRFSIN
Method in brief: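 Human CYP1A2 (20nM) demethylated Luciferin-ME at its Km (100uM) in 100mM KPO4. After 10 min compound preincubation, NADPH regeneration ran the reaction 60 min at room temperature. Luciferin was read by luminescence, normalized to 57 uM furafylline.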

[4] = NFAT Signaling Pathway (AID 444; active = well fitted curve in either direction with a large enough effect, not every such curve was filed as active;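 note: carbachol stimulus at about its EC50 of 1 µM final; % is set by controls: 0 for no effect and ±100 for the full control effect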); conditions: Jurkat NFAT-bla M1, carbachol, beta-lactamase ratio, 5 h; at 7.69 µM (top of the series) unless noted
Method in brief: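 Jurkat cells carrying an NFAT-driven β-lactamase reporter and co-transfected muscarinic M1 receptor were treated with compound plus carbachol (1 uM final, an EC50 level) for 5 h at 37 °C. CCF4 loading followed for 1 h at RT; 460/530 nm ratio gave %activity.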

[5] = Stat Signaling Pathway (AID 446; active = well fitted curve in either direction with a large enough effect, not every such curve was filed as active;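 note: ME-180 cervical cancer cells given 40 pM IL-6 alongside compound; SIE-controlled beta-lactamase reporter measured as 460/530 nm FRET emission ratio; % is set by controls: 0 for no effect and ±100 for the full control effect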); conditions: ME-180 SIE beta-lactamase reporter, IL-6 stimulated, 5 h; at 7.69 µM (top of the series) unless noted
Method in brief: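 ME-180 SIE-bla cells; overnight plating; cpd + IL-6 40 pM, 5 h, 37 C; LiveBLAzer 2.5 h RT; 460/530 nm emission ratio. Normalized to 300 pM IL-6 and 125 nM JAK inhibitor controls.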

[6] = target: Glucocorticoid receptor (Homo sapiens) (UniProt P04150); experiment: GR-GFP Redistribution (AID 450;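 active = compounds whose dose series gives a full or clear partial fitted curve of increased nuclear translocation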; note: potency is the fitted concentration of half-maximal effect); conditions: U2OS GR-GFP nuclear translocation, laser cytometry, 2 h
Glucocorticoid receptor (Homo sapiens), sequence (P04150 whole entry, looked up, the tested form may be a part): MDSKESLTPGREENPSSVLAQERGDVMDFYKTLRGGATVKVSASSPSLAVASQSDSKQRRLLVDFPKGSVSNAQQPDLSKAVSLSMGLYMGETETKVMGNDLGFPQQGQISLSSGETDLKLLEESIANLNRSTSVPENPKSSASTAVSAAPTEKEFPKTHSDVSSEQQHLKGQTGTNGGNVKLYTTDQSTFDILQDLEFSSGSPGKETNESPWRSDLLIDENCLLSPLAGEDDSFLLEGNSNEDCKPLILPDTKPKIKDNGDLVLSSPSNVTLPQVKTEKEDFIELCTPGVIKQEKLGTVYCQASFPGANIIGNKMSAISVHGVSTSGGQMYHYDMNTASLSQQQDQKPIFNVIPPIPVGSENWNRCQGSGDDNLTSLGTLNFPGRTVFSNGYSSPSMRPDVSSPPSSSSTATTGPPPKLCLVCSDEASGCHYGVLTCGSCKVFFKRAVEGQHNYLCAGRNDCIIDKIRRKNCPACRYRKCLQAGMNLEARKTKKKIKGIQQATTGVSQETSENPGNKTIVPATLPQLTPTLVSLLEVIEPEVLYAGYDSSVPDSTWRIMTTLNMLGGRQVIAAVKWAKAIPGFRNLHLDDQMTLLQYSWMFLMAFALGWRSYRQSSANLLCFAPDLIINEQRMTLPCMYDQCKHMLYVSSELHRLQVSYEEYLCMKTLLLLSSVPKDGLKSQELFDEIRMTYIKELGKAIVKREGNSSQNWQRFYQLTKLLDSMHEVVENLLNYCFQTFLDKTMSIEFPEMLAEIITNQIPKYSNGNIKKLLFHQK

[7] = target: Mitogen-activated protein kinase 10 (Mus musculus) (UniProt Q61831); experiment: JNK3 AlphaScreen Assay (AID 530; active = well fitted curve in either direction with a large enough effect, not every such curve was filed as active;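 note: kinase came from lysate of stimulated human HepG2 cells; signal reports phosphorylation of biotinylated GST-cJun 1-79 at Ser73 with 10 µM ATP; % is set by controls: 0 for no effect and ±100 for the full control effect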); conditions: JNK3 lysate, c-Jun phosphorylation; series mostly up to 57.1 µM
Method in brief: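 JNK3 came from HepG2 lysates pre-activated with IL-1beta and TNF-alpha and phosphorylated biotinylated GST-cJun (1-79) at 10 uM ATP, pH 7.6, room temperature. Compounds were titrated. AlphaScreen signal used anti-phospho-cJun (Ser73) antibody.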

[8] = target: 3',5'-cyclic-AMP phosphodiesterase 4B (Homo sapiens) (UniProt Q07343); experiment: qHTS Assay for Inhibitors of PDE-IV (AID 607; active = well fitted activation curve with a large enough effect in the main read-out, with a control signal flat, not every such curve was filed as active; note: % of control where 0% means no effect); conditions: HEK293 ACTOne CNG channel cells, membrane potential fluorescence; series mostly up to 22.9 µM
3',5'-cyclic-AMP phosphodiesterase 4B (Homo sapiens), sequence (Q07343 whole entry, looked up): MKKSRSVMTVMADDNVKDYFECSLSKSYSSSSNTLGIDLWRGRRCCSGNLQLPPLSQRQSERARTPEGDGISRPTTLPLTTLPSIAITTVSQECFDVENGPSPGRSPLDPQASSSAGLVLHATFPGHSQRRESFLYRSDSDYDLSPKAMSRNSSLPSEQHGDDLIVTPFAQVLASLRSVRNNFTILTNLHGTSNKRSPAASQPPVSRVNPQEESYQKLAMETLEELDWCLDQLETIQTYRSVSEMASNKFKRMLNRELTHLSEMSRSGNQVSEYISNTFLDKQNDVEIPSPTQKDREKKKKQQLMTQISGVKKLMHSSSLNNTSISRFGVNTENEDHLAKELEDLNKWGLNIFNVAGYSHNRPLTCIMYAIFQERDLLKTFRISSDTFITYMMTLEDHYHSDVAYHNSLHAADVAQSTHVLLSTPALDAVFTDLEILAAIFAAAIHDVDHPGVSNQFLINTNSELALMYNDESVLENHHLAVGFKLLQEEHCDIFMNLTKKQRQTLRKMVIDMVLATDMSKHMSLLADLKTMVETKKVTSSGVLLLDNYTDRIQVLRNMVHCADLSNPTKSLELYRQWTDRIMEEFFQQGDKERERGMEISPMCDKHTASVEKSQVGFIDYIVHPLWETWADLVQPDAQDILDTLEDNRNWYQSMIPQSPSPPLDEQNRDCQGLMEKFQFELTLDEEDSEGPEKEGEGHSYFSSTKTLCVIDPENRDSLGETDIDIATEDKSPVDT
Method in brief: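 ACTOne HEK293 cells carry a modified cAMP-gated CNG channel and express endogenous PDE4; plated 1000 cells/well, compounds up to 22.9 uM final. Membrane-potential dye fluorescence (ex 535/em 590) was read; parental cells received 10 uM forskolin + 100 uM RO 20-1724.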

[9] = target: Cytochrome P450 3A4 (Homo sapiens) (UniProt P08684); experiment: qHTS Assay for Activators of Cytochrome P450 3A4 (AID 885); conditions: recombinant CYP3A4, Luciferin-PPXE luminescence, 60 min; series mostly up to 57.1 µM; note: nearly all actives have a fitted effect of over 65% in size
Cytochrome P450 3A4 (Homo sapiens), sequence (P08684 whole entry, looked up): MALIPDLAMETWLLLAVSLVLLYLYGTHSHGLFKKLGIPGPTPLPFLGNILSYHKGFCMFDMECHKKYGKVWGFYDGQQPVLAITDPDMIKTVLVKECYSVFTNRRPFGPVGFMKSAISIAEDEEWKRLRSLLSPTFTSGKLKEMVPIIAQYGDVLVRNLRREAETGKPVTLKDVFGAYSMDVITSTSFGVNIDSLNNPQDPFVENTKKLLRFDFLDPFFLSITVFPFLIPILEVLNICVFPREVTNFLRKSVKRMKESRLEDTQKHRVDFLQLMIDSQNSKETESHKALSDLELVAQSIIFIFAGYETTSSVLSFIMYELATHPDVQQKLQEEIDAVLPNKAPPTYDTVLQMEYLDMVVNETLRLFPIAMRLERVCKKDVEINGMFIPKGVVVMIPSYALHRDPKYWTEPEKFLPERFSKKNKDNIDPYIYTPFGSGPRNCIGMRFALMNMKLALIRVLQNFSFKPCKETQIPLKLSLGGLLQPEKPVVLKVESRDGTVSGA
Method in brief: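 20nM CYP3A4 + 25uM Luciferin-PPXE (=KM), 200mM KPO4; cpd 10 min RT; NADPH regen, 60 min RT; stop w/ detection buffer, 20 min; luminescence. Normalized to 57 uM ketoconazole.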

[10] = Counterscreen qHTS for small molecule stabilizers of the endoplasmic reticulum resident proteome: GLuc-NoTag assay (AID 1508627); conditions: Gaussia luciferase NoTag secretion counterscreen, luminescence, thapsigargin 100 nM for final 4 h; series mostly up to 76.4 µM; note: potency is the fitted concentration of half-maximal effect;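 for activity change, negative = inhibition: SH-SY5Y cells given compound then 100 nM thapsigargin to empty ER calcium; 0% = thapsigargin alone and -100% = DMSO vehicle control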
Method in brief: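 SH-SY5Y cells stably expressing constitutively secreted GLuc (no SERCaMP tag) were pre-incubated 5 h, treated with compound for 19 h, then 100 nM thapsigargin for 4 h at 37C; medium GLuc read by coelenterazine luminescence.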

[11] = qHTS Assay for Lipid Storage Modulators (AID 1519; calls by dose curve); conditions: Drosophila S3 cells, BODIPY lipid droplet/cell ratio, laser cytometry, cells loaded with oleic acid; for activity change, negative = inhibition: at 57.5 µM (top of the series)
Method in brief: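 Cells seeded at 5,000 per well were treated with compounds over a concentration series and loaded with oleic acid (400 uM, as added). Lipid droplet fluorescence (488 nm excitation, 500-530 nm channel) was read by laser-scanning cytometry and normalized to 20 uM Triacsin C.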

[12] = target: Dual specificity protein kinase CLK4 (Homo sapiens) (UniProt Q9HAZ1); experiment: qHTS Assay for Inhibitors of CDC-like Kinase 4 (Kinase-Glo Assay) (AID 1770); conditions: recombinant Clk4, Kinase-Glo ATP depletion luminescence; series mostly up to 66.7 µM; note: % is set by controls: 0 for no effect and ±100 for the full control effect; nearly all actives have a fitted effect of over 65% in size
Dual specificity protein kinase CLK4 (Homo sapiens), sequence (Q9HAZ1 whole entry, looked up): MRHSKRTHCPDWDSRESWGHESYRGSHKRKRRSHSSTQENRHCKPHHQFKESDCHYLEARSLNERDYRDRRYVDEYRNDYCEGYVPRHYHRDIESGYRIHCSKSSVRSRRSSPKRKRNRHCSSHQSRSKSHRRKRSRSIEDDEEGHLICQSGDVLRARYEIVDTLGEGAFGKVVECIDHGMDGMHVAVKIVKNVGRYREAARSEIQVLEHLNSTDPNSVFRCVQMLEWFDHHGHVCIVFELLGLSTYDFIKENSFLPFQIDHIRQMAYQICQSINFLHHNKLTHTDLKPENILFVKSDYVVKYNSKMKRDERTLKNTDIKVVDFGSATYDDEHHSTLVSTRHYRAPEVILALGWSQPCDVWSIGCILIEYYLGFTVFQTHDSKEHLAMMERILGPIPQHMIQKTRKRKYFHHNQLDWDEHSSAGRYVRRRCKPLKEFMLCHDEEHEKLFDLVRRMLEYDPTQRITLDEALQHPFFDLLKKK
Method in brief: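 Readout: Kinase-Glo luminescence from ATP left after a 4.5 h room-temperature reaction of 25 nM Clk4 with 100 uM RS peptide and 1 uM ATP (final). Buffer: 25 mM Tris pH 7.5, 10 mM MgCl2.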

[13] = target: Dual specificity protein kinase CLK4 (Homo sapiens) (UniProt Q9HAZ1); experiment: qHTS Assay for Inhibitors of CDC-like Kinase 4 (ADP-Glo Assay) (AID 1771); conditions: recombinant CLK4, ADP-Glo luminescence; series mostly up to 80 µM; note: % is set by controls: 0 for no effect and ±100 for the full control effect; nearly all actives have a fitted effect of over 70% in size
Method in brief: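 Clk4 (25 nM) was incubated 1 hr at room temperature with 100 uM RS repeat peptide and 1 uM ATP in buffer with 2 mM MgCl2, 0.5 mM EGTA, 2.5 mM DTT. ADP formed was quantified by ADP-Glo luminescence.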

[14] = target: Dual specificity protein kinase CLK4 (Homo sapiens) (UniProt Q9HAZ1); experiment: qHTS Assay for Inhibitors of CDC-like Kinase 4 (ADP-FP Assay) (AID 1795); conditions: Transcreener ADP fluorescence polarization; series mostly up to 50 µM;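 note: recombinant human CLK4 phosphorylating RS repeat peptide at 1 µM ATP; % is set by controls: 0 for no effect and ±100 for the full control effect; nearly all actives have a fitted effect of over 60% in size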
Method in brief: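 FP readout: Orange Transcreener ADP2 tracer (4 nM) plus ADP antibody, read after 30 min at room temperature. Kinase step: 6.25 nM Clk4, 100 uM RS peptide, 1 uM ATP, pH 7.5, 1 h.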

[15] = target: Ubiquitin carboxyl-terminal hydrolase 1 (Homo sapiens) (UniProt O94782); experiment: Inhibitors of USP1/UAF1: Pilot qHTS (AID 504865); conditions: purified USP1/UAF1, Ub-rhodamine cleavage fluorescence; series mostly up to 54.9 µM;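 note: rhodamine fluorescence freed from ubiquitin-rhodamine substrate followed over time; top concentration of the series differs between compounds; % is set by controls: 0 for no effect and ±100 for the full control effect; nearly all actives have a fitted effect of over 35% in size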
Ubiquitin carboxyl-terminal hydrolase 1 (Homo sapiens), sequence (O94782 whole entry, looked up): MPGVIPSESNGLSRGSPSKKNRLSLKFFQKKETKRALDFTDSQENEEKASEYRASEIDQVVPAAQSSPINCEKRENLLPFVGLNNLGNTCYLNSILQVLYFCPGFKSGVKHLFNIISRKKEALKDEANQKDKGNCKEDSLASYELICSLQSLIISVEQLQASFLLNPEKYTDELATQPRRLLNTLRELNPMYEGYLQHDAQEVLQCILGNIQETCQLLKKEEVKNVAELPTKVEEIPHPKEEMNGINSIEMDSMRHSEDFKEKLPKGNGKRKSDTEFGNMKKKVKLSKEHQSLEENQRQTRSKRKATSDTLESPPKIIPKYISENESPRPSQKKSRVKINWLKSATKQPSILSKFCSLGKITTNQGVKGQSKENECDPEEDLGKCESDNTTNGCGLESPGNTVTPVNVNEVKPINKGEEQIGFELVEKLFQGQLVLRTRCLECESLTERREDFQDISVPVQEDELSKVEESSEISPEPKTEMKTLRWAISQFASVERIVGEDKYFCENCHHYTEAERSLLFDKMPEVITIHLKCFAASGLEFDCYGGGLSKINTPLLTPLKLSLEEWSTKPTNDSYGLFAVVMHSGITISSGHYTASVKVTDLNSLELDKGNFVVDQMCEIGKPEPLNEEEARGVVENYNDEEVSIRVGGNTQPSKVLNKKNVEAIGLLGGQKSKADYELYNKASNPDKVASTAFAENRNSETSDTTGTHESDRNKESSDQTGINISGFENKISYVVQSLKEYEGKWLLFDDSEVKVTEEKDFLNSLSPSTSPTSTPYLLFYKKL
Method in brief: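 1nM USP1/UAF1 + cpd, 15 min RT; start w/ Ub-Rho 150nM final; kinetic FL 480/540 nm, 6 reads q60 s. Buffer 50mM HEPES pH 7.8, 0.5mM EDTA, 1mM TCEP, 0.01% Tween-20, 0.1 mg/ml BSA.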

[16] = target: Glucocorticoid receptor (Homo sapiens) (UniProt P04150); experiment: GR-EFC Redistribution (AID 451; calls by dose curve; note: potency is the fitted concentration of half-maximal effect); conditions: CHO-K1 GR-EFC translocation, beta-gal luminescence, 2 h
Method in brief: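 CHO-K1 cells stably expressing nuclear-localized β-gal enzyme acceptor and GR fused C-terminally to the enzyme donor fragment; ligand-driven nuclear translocation restores β-gal by complementation. Compounds titrated up to 46 uM final, 2 h at 37 °C; luminescence read.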

[17] = target: Cytochrome P450 3A4 (Homo sapiens) (UniProt P08684); experiment: qHTS Assay for Inhibitors and Substrates of Cytochrome P450 3A4 (AID 884); conditions: recombinant CYP3A4, Luciferin-PPXE luminescence; series mostly up to 57.1 µM; note: potency is the fitted concentration of half-maximal effect; nearly all actives have a fitted effect of over 50% in size
Method in brief: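 20 nM human CYP3A4 with 25 uM Luciferin-PPXE (at KM) in 200 mM KPO4, preincubated 10 min with compound; NADPH regeneration started a 60 min RT reaction. Luciferin detected by luminescence, normalized to 57 uM ketoconazole as full inhibition.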

[18] = Confirmation and Secondary Assay for Modulators of Hemoglobin Beta Chain Splicing at IVS2 654 locus (AID 910); conditions: HeLa EGFP-654 splicing reporter, GFP fluorescence, 48 h; series mostly up to 38.3 µM;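 note: per-well total GFP intensity by laser scanning cytometry after 2-day treatment; % of control where 0% means no effect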
Method in brief: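 HeLa cells stably carrying EGFP interrupted by mutant beta-globin IVS2-654 intron (CMV-driven) were treated with compound for 2 days at 37C; corrected splicing was scored as total peak GFP intensity per well (488 nm excitation, 500-520 nm emission).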

[19] = Confirmatory qHTS for small molecule stabilizers of the endoplasmic reticulum resident proteome: Secreted ER Calcium Modulated Protein (SERCaMP) assay (AID 1508628); conditions: SERCaMP secreted luciferase ER calcium/proteostasis reporter; series mostly up to 76.3 µM; note: potency is the fitted concentration of half-maximal effect; nearly all actives have a fitted effect of over 40% in size
Method in brief: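 We seeded SH-SY5Y-GLuc-SERCaMP cells, added compounds (three concentrations in the primary run, eleven up to 76.6 uM in confirmation), incubated 16 h, depleted ER calcium with thapsigargin, and read luciferase 4 h later.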

[20] = Cell Viability qHTS for small molecule stabilizers of the endoplasmic reticulum resident proteome (AID 1508629); conditions: cell viability counter-screen, 100 nM thapsigargin for final 4 h
[21] = measured here: cell count channel max response
[22] = measured here: lipid channel max response

COc1ncc2nc(CCc3ccccc3)c(=O)n(C3CC3)c2n1
active: Potency [3] 3.16 µM
inactive: Potency [1] > 11.4 µM | activity change, negative = inhibition [2] -0.42% | activity change, negative = inhibition [4] 0.053% | activity, negative = inhibition [5] -2.79% | Potency [6] > 9.22 µM | outcome [7] | Potency [8] | Potency [9] | Potency [10]

COCCn1c(=O)c(-c2ccc(Cl)cc2)nc2cnc(OCc3ccccc3)nc21
-15.5%: max response [11, 22]
inactive: Potency [1] > 11.4 µM | activity change, negative = inhibition [2] -14.1% | activity change, negative = inhibition [4] 1.06% | activity, negative = inhibition [5] -2.08% | Potency [6] > 9.22 µM | outcome [7] | activity change, negative = inhibition [11] -8.74% | Potency [12] | Potency [13] | Potency [14] | Potency [15] | Potency [10]
-2.09%: max response [11, 21]

COc1ccccc1-c1ccc2ncnc(N3CCN(C)CC3)c2c1
inactive: Potency [1] > 11.4 µM | activity change, negative = inhibition [2] 2.3% | activity change, negative = inhibition [4] 4.65% | activity, negative = inhibition [5] 2.98% | Potency [6] > 46 µM | Potency [16] > 46 µM | outcome [7] | Potency [8] | Potency [9] | outcome [18] | Potency [15]
active: Potency [3] 3.16 µM | Potency [17] 3.16 µM | Potency [10] 44.7 µM

FC(F)(F)c1ccccc1-c1nc(NC2CCNCC2)c2ccccc2n1
inactive: Potency [1] > 11.4 µM | activity change, negative = inhibition [2] 9.18% | activity change, negative = inhibition [4] 7.17% | activity, negative = inhibition [5] 1.97% | Potency [6] > 46 µM | Potency [16] > 46 µM | outcome [7] | Potency [8] | activity change, negative = inhibition [11] 1.75% | Potency [12] | Potency [13] | Potency [14] | Potency [15] | Potency [10]
17.3%: max response [11, 22]
19.6%: max response [11, 21]

CCNc1ncc2nc(CCc3ccccc3)c(=O)n(-c3ccccc3)c2n1
inactive: Potency [1] > 11.4 µM | activity change, negative = inhibition [2] -30.4% | activity change, negative = inhibition [4] -2.92% | activity, negative = inhibition [5] 16.3% | Potency [6] > 9.22 µM | Potency [16] > 46 µM | outcome [7] | Potency [9] | max response [20] 16.3%
active: Potency [3] 1.26 µM | Potency [17] 5.01 µM | Potency [19] 35.5 µM

Fc1ccc(Nc2ccnc(-c3ccccc3C(F)(F)F)n2)cc1
inactive: Potency [1] > 11.4 µM | activity change, negative = inhibition [2] -7.91% | activity change, negative = inhibition [4] -6.61% | activity, negative = inhibition [5] 3.25% | Potency [6] > 46 µM | Potency [16] > 46 µM | outcome [7] | Potency [8] | Potency [9] | Potency [12] | Potency [13] | Potency [14] | max response [20] -1.83%
active: Potency [3] 2 µM | Potency [19] 50.1 µM

Source: PubChem BioAssay (NCATS)
